This is a sample that favours compounds with a hit; in the whole collection about 4.6% have one here.
FXN GAA850 act – activators of GAA850 frataxin (FXN) promoter. HEK293 lucGAA850 FXN promoter luciferase reporter, 24 h; percent of 10 µM SAHA response. activation, % at 6 µM. actives 0.56% (n = 360,000);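 active = activation above the average of all compounds screened plus 3 SD, cutoff fixed separately per campaign, cut at about 7.5% in these data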;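 note: 0% = DMSO wells and 100% = 10 µM SAHA wells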
AHR act – human AHR activation. P35869. AHR-responsive luciferase reporter cells, luminescence. activation, % at 5 µM. actives 2.5% (n = 320,000). AID 2796; in the data active = activation above about 47%;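 note: 0% = vehicle wells and 100% = reference agonist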
HSF1 activator – increases HSF-1 driven luciferase reporter signal; AID 504408; actives 1.7% (n = 300,000); NIH3T3-HGL HSF-1 luciferase reporter, MG132, 8 h; 100% = twice DMSO control signal; activation, % at 9 µM;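 active = mean replicate activation of at least 50% with a set share of replicates each reaching 50%; inconclusive = only one of those two conditions met; inactive = mean below 50% and too few replicates reaching it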;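 note: 0% = median of the neutral control wells and 100% = twice that signal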
HSF1 inh – HSF1 inhibition; activity change, negative = inhibition, % at 7.5 µM (by protocol); NIH3T3-HGL HSE-luciferase, MG132-induced, luminescence 8 h; hits give low values; actives 0.77% (n = 300,000);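 active = more than half of replicate wells show activity change below -50%, luminescence cut by over half; inconclusive = some wells, but at most half, below -50%; inactive = no replicate well below -50%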;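 note: luciferase reports HSF-1 transcriptional activity via heat shock element; 0% = median of DMSO wells and -100% = zero luminescence signal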
AHR act confirm – confirmation of human aryl hydrocarbon receptor activators. actives 87% (n = 2,300). activation, % at 9 µM. shares compounds with AHR act. human cells, AHR-responsive luciferase reporter, luminescence; in the data active = activation above about 49%;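 note: HepG2 hepatoma cells carrying a DRE-driven firefly luciferase reporter; 0% = vehicle wells and 100% = reference agonist wells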
PXR counter – counter-screen for AHR activators: human PXR activators; shares compounds with AHR act; cell-based PXR reporter, luciferase luminescence; activation, % at 11.6 µM; actives 88% (n = 2,300); AID 434939; in the data active = activation above about 11%;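 note: human hepatoma DPX-2 cells expressing full-length human PXR; 0% = DMSO and 100% = reference agonist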
Numbers without * were called inactive; u = inconclusive; x = no result given.

SMILES	FXN GAA850 act	AHR act	HSF1 activator	HSF1 inh	AHR act confirm	PXR counter
COc1ccc(NC(=S)N(CCc2c(C)[nH]c3ccc(C)cc23)Cc2ccco2)cc1	-1	100*	14	11	84*	111*
O=C(Nc1cccnc1)c1sc(Nc2ccccc2F)nc1-c1ccccc1	5	34	14	7	x	x
Cn1c(SCC(=O)NCCc2ccccc2)nc2c([nH]c3ccccc32)c1=O	5	118*	34	11	91*	115*
COc1cc(C)c(CN2CCN(S(=O)(=O)c3ccc(Cl)s3)CC2)cc1OC	1	3	x	x	x	x
Cc1ccccc1C(=O)NCC(=O)OC(C)C(=O)Nc1cccc(S(=O)(=O)N2CCOCC2)c1 (stereo unspecified)	-1	6	-30	-10	x	x
CCOC(=O)c1sc(Nc2nc3c(OC)cccc3s2)nc1C	5	84*	26	27	127*	72*
Cc1ccc(C)c(NC(=O)c2nc(Cl)ccc2Cl)c1	2	81*	7	11	106*	112*
COc1cc2ncnc(Nc3ccc4c(c3)OCO4)c2cc1OC	1	104*	14	-3	101*	25*
CCN(CC(=O)NCc1ccc(Cl)cc1)C(=O)/C=C/c1cccs1	1	1	25	11	x	x
COc1ccc(-c2cc(C(=O)Nc3cc(C)on3)no2)cc1	x	1	-7	-4	x	x
Clc1ccc(-n2nnc(-c3cccnc3)n2)cc1Cl	2	112*	13	-2	135*	38*
Cc1cccc2c1-c1sc(C(=O)Nc3nccs3)cc1CO2	-1	149*	56*	30	110*	22*
C/C(=N\NC(=O)c1c[nH]c2ccccc12)c1ccco1	5	92*	8	0	159*	24*
COc1ccc(C(=O)OC(C)CN2CCN(C)CC2)cc1 (stereo unspecified)	4	5	1	4	x	x
Cc1sc(N/N=C/c2cccnc2)nc1-c1ccc(Cl)cc1	2	-7	6	-2	x	x
O=C(O)c1ccccc1C(=O)Nc1ccc(Nc2ccc([N+](=O)[O-])cc2[N+](=O)[O-])cc1	6	1	16	-5	x	x
N/C(=N\OC(=O)c1cc(Br)ccc1Cl)c1ccccn1	2	108*	39	19	61*	12*
O=c1c2ccccc2oc2nc(-c3ccco3)n(-c3ccccc3)c(=O)c12	4	95*	42	25	148*	33*
Cc1cc(=O)[nH]c(SCc2ccccc2)n1	2	4	15	6	x	x
Cc1nc(NC(=S)NC(=O)c2cccs2)sc1C(=O)N(C)C	0	-2	28	1	x	x
Cc1cn(C(=O)c2ccccc2)c(=S)n1-c1ccc(Cl)cc1	1	0	0	12	x	x
COc1cc(C(=O)OCC(=O)Nc2cc(-c3cc(C)c(C)cc3C)nn2-c2ccccc2)cc(OC)c1OC	2	39	23	13	x	x
Cc1ccc2nc(C(Cl)(Cl)Cl)nc(N/N=C/c3ccncc3)c2c1	1	93*	13	5	110*	15*
CCC(=O)Nc1ccc(NC(=O)c2oc3ccccc3c2C)cc1	-10	6	19	11	x	x
Cc1cccc(NC(=O)c2cc(S(=O)(=O)N3CCCCC3)ccc2Cl)n1	0	x	x	x	x	x
SMILES	FXN GAA850 act	AHR act	HSF1 activator	HSF1 inh	AHR act confirm	PXR counter
CC(=O)Nc1ccc2cc3ccc(NC(C)=O)cc3nc2c1	0	107*	20	-1	81*	x
COC(=O)N1C(=O)[C@](c2ccccc2)(C2CCCCC2)N1C(=O)OC	-2	3	u	50	x	x
COc1ccc(Nc2ccnc(Nc3ccc(OC)cc3)n2)cc1	1	83*	31	19	62*	37*
CN(C)C=Nc1ccc2nn(-c3ccccc3)nc2c1	3	109*	44	19	117*	17*
CNC(=O)c1cc2c(-c3ccccc3)nn(C)c2s1	1	99*	15	-3	114*	24*
CCOC(=O)c1c(C)[nH]c(C(=O)N/N=C\c2ccccc2Cl)c1C	-4	81*	18	2	73*	15*
Cc1sc2ncnc(NCCCn3ccnc3)c2c1C	0	127*	-24	-13	102*	22*
Cc1ccc(NC(=S)c2nc3ccccc3[nH]2)c(C)c1	4	94*	72*	26	84*	x

Compound activity deposited in PubChem BioAssay by several laboratories.
